# Compounds without any hit were thinned out: in the full panel of roughly 79,000, 15% have a hit. Unmarked numbers belong to inactive results. The source made the active and inactive calls. Cut-off read from the data, not from the text of the source: active = growth inhibition above about 70%; inactive = the rest.
# What was measured:
# [1] = NCI Yeast Anticancer Drug Screen. Data for the rad50 strain (AID 155);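 note: 0% = growth of vehicle-only cultures of the same strain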; settings: S. cerevisiae rad50 strain growth inhibition, active compounds read high
# Summary of the method: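 Genetically altered yeast (DNA repair pathway); compound treatment; growth inhibition vs vehicle ctrl.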
# [2] = NCI Yeast Anticancer Drug Screen. Data for the mec2-1 strain (AID 157); settings: S. cerevisiae mec2-1 strain, active compounds read high
# Summary of the method: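 mec2-1 yeast strain, carrying an alteration in DNA damage repair or cell cycle control, was exposed to compounds; growth inhibition was measured relative to vehicle-treated controls.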
# [3] = NCI Yeast Anticancer Drug Screen. Data for the sgs1 mgt1 strain (AID 161);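 note: 0% = growth of cultures given vehicle only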; settings: S. cerevisiae sgs1 mgt1 strain, active compounds read high
# Summary of the method: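 Yeast cells carrying a defined DNA-repair defect were exposed to test compounds. Growth inhibition was measured relative to vehicle-treated controls.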
# [4] = NCI Yeast Anticancer Drug Screen. Data for the cln2 rad14 strain (AID 165);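 note: 0% = growth equal to vehicle treated cultures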; settings: S. cerevisiae cln2 rad14 strain, active compounds read high
# Summary of the method: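 Yeast carrying cln2 and rad14 alterations (cell cycle control and DNA damage repair) were exposed to compounds. Growth inhibition was measured against vehicle-treated controls.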
# [5] = NCI Yeast Anticancer Drug Screen. Data for the bub3 strain (AID 167); settings: S. cerevisiae bub3 mutant strain, active compounds read high
# Summary of the method: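 Yeast carrying a defined mutation is treated with each compound, and growth is compared with that of vehicle-exposed cells to give inhibition.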
# [6] = NCI Yeast Anticancer Drug Screen. Data for the mlh1 rad18 strain (AID 175); settings: S. cerevisiae mlh1 rad18 strain growth inhibition, active compounds read high
# Summary of the method: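 Growth inhibition of the yeast strain was measured after compound exposure and expressed relative to vehicle-treated controls. The strain carries defined defects in DNA damage repair.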
# [7] = at 5.0 µM (retest, dose inferred, filed as 0.5)
# [8] = at 50.0 µM (retest, dose inferred, filed as 5.0)
SMILES,"growth inhibition [1, 7]","growth inhibition [1, 8]",growth inhibition ([1]; at 50.0 µM),"growth inhibition [2, 7]","growth inhibition [2, 8]",growth inhibition ([2]; at 50.0 µM),"growth inhibition [3, 7]","growth inhibition [3, 8]",growth inhibition ([3]; at 50.0 µM),"growth inhibition [4, 7]","growth inhibition [4, 8]",growth inhibition ([4]; at 50.0 µM),"growth inhibition [5, 7]","growth inhibition [5, 8]",growth inhibition ([5]; at 50.0 µM),"growth inhibition [6, 7]","growth inhibition [6, 8]",growth inhibition ([6]; at 50.0 µM)
N#Cc1c2ccccc2nc2ccccc12,37%,45%,85.9% (active),21%,19%,16.9%,-1%,37%,30.1%,2%,3%,19.6%,5%,12%,28.4%,1%,17%,74.2% (active)
Oc1ccc(Br)cc1Sc1cc(Br)ccc1O,6%,99% (active),87.9% (active),28%,99% (active),99.7% (active),26%,100% (active),99.7% (active),14%,98% (active),99.4% (active),16%,99% (active),99.2% (active),53%,99% (active),99.5% (active)
COc1ccc2c(c1OC)OCC(CN(C)C)C2=O (centres undefined),-20%,98% (active),97% (active),2%,99% (active),99.3% (active),23%,98% (active),99% (active),5%,99% (active),96.3% (active),1%,99% (active),93.9% (active),-4%,98% (active),99.2% (active)
CC(=O)Nc1ccc(C(=O)CCl)cc1,98% (active),98% (active),76.3% (active),96% (active),99% (active),51.7%,98% (active),99% (active),99% (active),87% (active),93% (active),51.6%,99% (active),99% (active),7.6%,98% (active),99% (active),94.7% (active)
Cc1ccccc1NC(=O)Cc1csc2[n+]1C(=O)/C(=C/c1ccc([N+](=O)[O-])cc1)S2,22%,28%,15.7%,29%,33%,-6.7%,-14%,-4%,39.6%,-2%,7%,-27.7%,8%,4%,8.95%,25%,37%,20.5%
O=C(c1ccccc1)c1ccc(O)c2ncccc12,23%,99% (active),98.6% (active),-11%,99% (active),97.8% (active),10%,99% (active),99% (active),-8%,99% (active),98% (active),5%,99% (active),98.5% (active),17%,98% (active),98.3% (active)
CCCCOS(=O)(=O)c1ccccc1,7%,-25%,-6%,10%,1%,-2.6%,0%,1%,8.95%,5%,0%,-23.1%,-23%,-6%,0.8%,3%,1%,14.2%
COc1ccc(Nc2nc3ccc(C(F)(F)F)cc3nc2C(=O)O)cc1,10%,51%,30.6%,13%,46%,42.9%,21%,22%,40.6%,31%,37%,68.3%,7%,12%,60.5%,9%,48%,54.5%
O=[N+]([O-])/C(=C/c1ccccc1)c1ccccc1,99% (active),99% (active),99.6% (active),100% (active),99% (active),99.7% (active),99% (active),97% (active),99.7% (active),99% (active),99% (active),98.7% (active),100% (active),99% (active),99.5% (active),99% (active),99% (active),99.5% (active)
C/C(=N/NC(N)=S)c1ccc(C)cc1,-4%,40%,69%,-4%,6%,3.5%,-5%,2%,40.2%,-11%,-22%,2.3%,-13%,-8%,45%,-4%,20%,66.1%
C/C(=N\NC(=S)N1CC2CCC(CC2)C1)c1ccccn1,33%,65%,86.7% (active),13%,73% (active),89.7% (active),26%,76% (active),88.8% (active),23%,81% (active),79.1% (active),21%,80% (active),88.7% (active),25%,68%,92.3% (active)
COc1ccc2c(c1)C(N)=C(c1ccccc1)C2=O,14%,15%,70.2% (active),16%,8%,28.2%,16%,28%,63.1%,17%,10%,0.55%,24%,19%,59.2%,21%,9%,-31.8%
C=C(C)C1CC2(C)C(C)CC(O)CC2C(OC(=O)C=C(C)C)C1O (centres undefined),26%,73% (active),78.3% (active),12%,58%,69.1%,21%,78% (active),79.8% (active),17%,25%,47%,15%,78% (active),80.1% (active),32%,82% (active),69%
CC(C)(C)c1ccc(O)c(-c2ccccc2)c1,-3%,97% (active),99.2% (active),-6%,98% (active),99.7% (active),-2%,98% (active),99.5% (active),-8%,98% (active),97.2% (active),2%,97% (active),99.2% (active),-4%,98% (active),66.5%
O=C(Cc1nc2cc(Cl)c(Cl)cc2nc1CC(=O)c1cccnc1)c1cccnc1,-7%,96% (active),96.3% (active),-17%,96% (active),98.2% (active),-12%,97% (active),92.6% (active),-5%,98% (active),94.3% (active),-1%,98% (active),95.4% (active),-2%,98% (active),97.8% (active)
C(=N\Nc1ccc2ccccc2n1)/c1ccccn1,49%,72% (active),90.7% (active),30%,78% (active),92.6% (active),46%,85% (active),93.1% (active),31%,63%,90.7% (active),44%,81% (active),92.3% (active),50%,87% (active),92.1% (active)
O=C1C=CC(=O)N1C1CCCCCCCCCCC1,32%,66%,83.5% (active),46%,58%,86% (active),44%,98% (active),–,56%,98% (active),–,71% (active),97% (active),–,30%,61%,79.4% (active)
COc1ccc(/C=C2/C(=O)ON=C2C)cc1,12%,10%,76% (active),5%,41%,45.8%,-6%,29%,41.8%,-12%,26%,46%,11%,23%,88.5% (active),11%,12%,23.7%
CCN(CC)CCNc1ccc([N+](=O)[O-])c2sc3ccccc3c(=O)c12,46%,95% (active),86.2% (active),13%,85% (active),90.7% (active),19%,84% (active),41.2%,12%,60%,20.5%,27%,98% (active),17.7%,33%,88% (active),90.3% (active)
CCN1/C(=C/C(C)=C/c2sc3ccc4ccccc4c3[n+]2CC)Sc2ccc3ccccc3c21,28%,30%,79.8% (active),30%,36%,82% (active),-7%,42%,81.7% (active),–,–,–,43%,10%,73.2% (active),41%,35%,69.9%
